± gives the standard deviation.
What follows are sequences tested on MILI (PIWIL2) piRISC loaded with L1MC piRNA (26 nt) (assay: pre-steady-state target cleavage rate (min^-1); guide: L1MC piRNA 5'p-UAACUAAAUACUAUGCAAGCUGUAGG; MIWI and MILI are mouse PIWI proteins and EfPiwi is from a freshwater sponge; tags in brackets are library labels; higher = faster piRNA-guided slicing of the target). Conditions: auxiliary factor: 500 nM mouse GTSF1.
Method in brief: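 At 33 °C in HEPES–potassium acetate buffer, a transcribed, DNA-blocked target RNA library […] was exposed for 0–8 or 0–960 min to 1 nM active affinity-purified piRISC carrying a single synthetic guide, with or without 500 nM GTSF1 partner protein. Uncleaved targets were sequenced and normalised to depth and to weakly complementary targets. With three trials pooled and k3 capped at 0.0001 min^-1, a burst-and-steady-state fit produced the pre-steady-state cleavage rate.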
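Further: 1 nM active piRISC with 0.1 nM target library at 33 °C single turnover.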

| Sequence | pre-steady-state target cleavage rate |
| --- | --- |
| UCCUGGAUGUCGAACCAUAGUAUUUAGCUUA | < 0.0001 |
| UCCUGGUACAGCUUGCAUAGUAAAAAGUAA | 0.031 ± 0.013 |
| UCCUGCUACAGCUUGCAUAGUUUUUACUUA | 0.0291 ± 0.0063 |
| UCCUGGUACAGCUACGAUAGUAUUUAGUAA | 0.183 ± 0.034 |
| UCCUGGAUGUCGAAGCAUAGUAUUAUGUUA | 0.00859 ± 0.0044 |
| UCCUGGAUGAGCUUGCAUAGUAAUUAGAAA | 0.00737 ± 0.0053 |
| UCCUGGAUGAGCAUGCAUAGAAUUUAGUUA | 0.0184 ± 0.008 |
| UCCUGGAUGUCGAUGCAUAGUAUUGAGUUA | 0.0608 ± 0.013 |
| UCCUGGUACAGCUUGCAUAGUAUAUAGAUA | 0.014 ± 0.0071 |
| UCCUGGAUGUGCUUGCAUUGAAUUUAGUUA | 0.00465 ± 0.0038 |
| UCCUCCUACAGCUAGCAUAGUAUUUACUUA | 0.15 ± 0.022 |
| UCCUGGAUGUCGAACGUAUGUAUUUAGUAUA | < 0.0001 |
| UCCUGGAUCAGCUAGCAUAGUAUUUACUUA | 0.134 ± 0.018 |
| UCCUGGAUCAGCUUGCAUACUAUAUAGUUA | 0.018 ± 0.0043 |
| UCCUGGAUGACCUUCCAUAGUAUUUAGUUA | 0.024 ± 0.0096 |
| UCCUGGAUCAGCUUGCAUAGUAUAAACAAA | 0.0772 ± 0.019 |

| Sequence | pre-steady-state target cleavage rate |
| --- | --- |
| UCCUGCUACAGCAACCAUAGUAUUUAGAAA | 0.102 ± 0.03 |
| UCCUGGAUGAGCUUGCAUAGUAAUUACUUA | 0.00616 ± 0.004 |
| UCCUGGAUCAGCUUGCAUAGUAAAUAGAAA | 0.0183 ± 0.0078 |
| UCCUGGUAGAGCUUGCAUACUAUUUAGUUA | 0.0467 ± 0.011 |
| UCCUCCUACAGGAAGCAUAGUAUUUAGAAA | 0.107 ± 0.017 |
| UCCUGGAACAGCUAGCAUAGUAUUUUCAAA | 0.0419 ± 0.014 |
| UCCUGGAACAGCUUGCAAUCUAUUUAGUAA | 0.025 ± 0.0099 |
| UCCUGGAACAGCUUGGAUACUAUUUAGUUA | 0.0744 ± 0.017 |
| UCCUGGAUGUCGAAACAUAGUAUUUAGUUA | 0.0131 ± 0.004 |
| UCCUGCUACACGUUGCAUAGUAUUUUCAAA | 0.00757 ± 0.0052 |
| UCCUGGAACACGUUGCAUAGUAUUUUCAAA | 0.0973 ± 0.026 |
| UCCUGGAUGUCCUUGCAUAGUAUUAUGUUA | 0.00972 ± 0.0046 |
| UCCUGGAUCAGGUUCCAUAGUAUUUAGUUA | 0.00709 ± 0.004 |
| UCCUGGAACAGCUUGCAAUGUAUUUACAAA | 0.0552 ± 0.017 |
| UCCUGGAUCAGCUUGCAUAGAAUUUACUUA | 0.021 ± 0.0075 |

Same assay, conditions: auxiliary factor: none (no GTSF1)

| Sequence | pre-steady-state target cleavage rate |
| --- | --- |
| UCCUGGAUGUCGAACGUAUCUAAUUUAGUUA | < 0.0001 |
| UCCUGGAUGUCGAACCAAAGUAUUUAGUAA | < 0.0001 |
| UCCUGGAUCAGCUUCCAUAGUAUUAAGUUA | < 0.0001 |
| UCCUGGAUCAGCUACGAUAGUAUUUUCAAA | < 0.0001 |
| UCCUGGAUGAGCUUGCAUAGAUAUUACAAA | < 0.0001 |
| UCCUGGAUGUCGAACCAUAGUAUUAAGUAA | < 0.0001 |
| UCCUGGAUGUCGUUGCAUAGAUUUUAGUUA | 0.00439 ± 0.0019 |
| UCCUGGAUGUCGAAGCUUAGUAUUUUGUUA | < 0.0001 |
| UCCUGGAUGUCGAACGUUAGUAAUUAGUUA | < 0.0001 |

Reference: the supplement of paper PMC10338343
